PubChem BioAssay AID1159580 (chemical genetic matrix, 2015)
The campaign covered roughly 5,500 compounds. About 2,000 (36%) were called active. Another 18% or so got no clear call; they are omitted. Cut-off read from the data, not from the text of the source: active = normalized growth mostly below about 0.91 (no sharp cut-off); inconclusive = no clear call, values can overlap the other calls; inactive = mostly above about 0.92. This is one part of the list.

Experiment: chemical genetic growth profiling, strain panel (AID 1159580);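 note: tested at 20 µM; growth read once vehicle control cultures reached saturation at 30 °C; 1 = growth at the plate median or of vehicle wells; lower values mean less growth of the strain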
Details: S. cerevisiae deletion strains, growth OD

Measured: normalized growth

C#CCN1C(C)=C(C(=O)OC)C(c2cccc([N+](=O)[O-])c2)C(C(=O)OCC)=C1C (stereo not given)
inactive: locus YAL013W, strain DEP1, hits give low values 1.01 | locus YAL040C, strain CLN3, hits give low values 0.971 | locus YCL061C, strain MRC1 (second series), hits give low values 1 | locus YDR363W, strain ESC2, hits give low values 1.01 | locus YER002W, strain NOP16, hits give low values 1.02 | locus YGR078C, strain PAC10, hits give low values 0.996 | locus YMR263W, strain SAP30, hits give low values 1.02 | locus YMR307W, strain GAS1, hits give low values 0.998 | locus YNL128W, strain TEP1, hits give low values 1.03 | locus YNL153C, strain GIM3, hits give low values 0.988 | locus YNL175C, strain NOP13, hits give low values 1.04 | locus YNL197C, strain WHI3, hits give low values 1.03 | locus YNL224C, strain SQS1, hits give low values 1 | locus YNL322C, strain KRE1, hits give low values 1 | locus YOR083W, strain WHI5 (second series), hits give low values 1.04
